Screening results deposited in PubChem BioAssay by several laboratories.
CYP2C9 inhib: blocks human cytochrome P450 2C9. CYP2C9 Supersomes, luciferin-H conversion, luminescence. inhibition, % at 5 µM. actives 20% (n = 96,000);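 active = blocking of liver enzyme CYP2C9 beyond about 50% at 5 µM, limit read from the data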
Target sequence (P11712 whole entry, looked up): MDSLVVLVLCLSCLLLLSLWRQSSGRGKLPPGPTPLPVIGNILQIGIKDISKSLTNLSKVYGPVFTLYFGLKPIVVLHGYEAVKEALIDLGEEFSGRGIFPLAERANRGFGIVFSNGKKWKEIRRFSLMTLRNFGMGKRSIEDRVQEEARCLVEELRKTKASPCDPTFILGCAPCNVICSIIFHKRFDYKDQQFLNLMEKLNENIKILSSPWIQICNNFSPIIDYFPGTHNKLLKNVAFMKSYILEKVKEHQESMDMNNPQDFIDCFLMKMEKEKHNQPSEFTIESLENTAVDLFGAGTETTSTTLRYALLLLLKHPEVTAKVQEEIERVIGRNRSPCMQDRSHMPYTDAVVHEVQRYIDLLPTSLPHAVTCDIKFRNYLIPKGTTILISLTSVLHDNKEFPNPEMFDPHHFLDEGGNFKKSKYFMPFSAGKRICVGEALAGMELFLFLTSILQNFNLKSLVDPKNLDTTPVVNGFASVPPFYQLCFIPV
EphB4 antag: blocks human EphB4 binding to ephrin-B2 | actives 0.15% (n = 97,000) | EphB4 LBD / TNYL-RAW-Alexa532 peptide, fluorescence polarization | inhibition, % at 7 µM;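 active = inhibition above the screen-wide mean inhibition plus 3 SD, cut at about 15% in these data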;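 also: 0% = DMSO wells and 100% = excess unlabeled TNYL-RAW peptide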
CYP2C9 activ: CYP2C9 (human) activation; P11712; recombinant CYP2C9, luciferin-H conversion, luminescence; active compounds read high; factor 1 = untreated enzyme, 0 = blocked; actives 1.4% (n = 96,000); activation factor at 5 µM;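 active = activation factor of 2 or more for CYP2C9 at a 5 µM dose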;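 also: 0 = sulfaphenazole-blocked wells and 1 = vehicle-only wells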
CYP2C19 inhib: inhibitors of human CYP2C19; actives 21% (n = 96,000); CYP2C19 Supersomes, luciferin-H EGE luminescence, 30 min; P33261; inhibition, % at 5 µM;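 active = CYP2C19 inhibition above a set limit at 5 µM in the primary screen, cut at about 50% in these data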;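 also: plate controls were negative control wells for no effect and 2.5 mM tranylcypromine positive control for full effect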
CYP2C19 act: increases human CYP2C19 enzyme activity. P33261. recombinant CYP2C19, luciferin-H EGE luminescence; active compounds read high; 0 = fully inhibited enzyme, 1 = untreated enzyme. activation factor at 5 µM. 96,000 tested, under 10 active. AID 1025;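 active = activation factor of at least 2 at 5 µM in the primary screen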;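 also: 0 = wells with 2.5 mM tranylcypromine and 1 = vehicle-only wells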
Active calls of the source: *. Hits are enriched below; roughly 27% of the tested compounds scored in any of these assays.

Results for CCOC(=O)c1ccc(Cn2cnc3ccccc3c2=O)cc1 ?
CYP2C9 inhib: 54.7*; EphB4 antag: -3.4; CYP2C9 activ: 0.5; CYP2C19 inhib: 61.5*; CYP2C19 act: 0.4

What do the screens show for `CN(CC(=O)NCc1cccnc1)S(=O)(=O)c1ccc2c(c1)c(=O)n(C)c(=O)n2C`?
CYP2C9 inhib: 26.3; EphB4 antag: -5.5; CYP2C9 activ: 0.7; CYP2C19 inhib: -9.5; CYP2C19 act: 1.1

What do the screens show for `CN(C)c1nc(SCCOC(=O)Nc2ccccc2)nc(N(C)C)n1`?
CYP2C9 inhib: 67.8*; EphB4 antag: 7.7; CYP2C9 activ: 0.3; CYP2C19 inhib: 98.7*; CYP2C19 act: 0

What do the screens show for `CCOC(=O)CSc1cc(CSc2ccccc2)nc(-c2ccccc2)n1`?
CYP2C9 inhib: 29.7; EphB4 antag: -3.4; CYP2C9 activ: 0.7; CYP2C19 inhib: 57.1*; CYP2C19 act: 0.4

Results for C=CCOc1cccc(C2C(C(=O)c3ccco3)=C(O)C(=O)N2CCN(CC)CC)c1 (stereo not drawn) ?
CYP2C9 inhib: -10.9; EphB4 antag: -6.5; CYP2C9 activ: 1.1; CYP2C19 inhib: 17.3; CYP2C19 act: 0.8

How did Clc1ccc(OCCCc2nc(-c3cccnc3)no2)c(Cl)c1 do in these assays?
CYP2C9 inhib: 30.1; EphB4 antag: 3.3; CYP2C9 activ: 0.7; CYP2C19 inhib: 11.3; CYP2C19 act: 0.9

How did CCCCn1c2nc3ccccc3nc2c2c(=O)n(CCC)cnc21 do in these assays?
CYP2C9 inhib: 24.6; EphB4 antag: -0.2; CYP2C9 activ: 0.8; CYP2C19 inhib: 16.0; CYP2C19 act: 0.8

Results for O=C(Nc1cccc(Cl)c1)c1cnn2cccnc12 ?
CYP2C9 inhib: 16.6; EphB4 antag: 1.6; CYP2C9 activ: 0.8; CYP2C19 inhib: 10.4; CYP2C19 act: 0.9

Results for CC1Cc2cc(-c3csc(NC(=O)Cc4ccccc4)n3)ccc2N1S(C)(=O)=O (stereo not drawn) ?
CYP2C9 inhib: 58.1*; EphB4 antag: -3.6; CYP2C9 activ: 0.4; CYP2C19 inhib: 25.1; CYP2C19 act: 0.7

Results for COC(=O)C1=C(C)n2nnnc2NC1c1ccc(Cl)cc1 (stereo not drawn) ?
CYP2C9 inhib: 31.7; EphB4 antag: -8.9; CYP2C9 activ: 0.7; CYP2C19 inhib: 29.9; CYP2C19 act: 0.7

How did Cc1ccc(SCCCCN2C(=O)NC(C)(C)C2=O)cc1 do in these assays?
CYP2C9 inhib: 77.4*; EphB4 antag: 3.6; CYP2C9 activ: 0.2; CYP2C19 inhib: 88.0*; CYP2C19 act: 0.1

What do the screens show for `CN1CCN(Cc2cccc(Oc3ccccc3)c2)CC1`?
CYP2C9 inhib: 10.0; EphB4 antag: -3.6; CYP2C9 activ: 0.9; CYP2C19 inhib: 69.1*; CYP2C19 act: 0.3

What do the screens show for `Cc1nnc(-c2cccc(Br)c2)c2cn(-c3cccc(Br)c3)nc12`?
CYP2C9 inhib: 23.3; EphB4 antag: 0.6; CYP2C9 activ: 0.8; CYP2C19 inhib: 13.4; CYP2C19 act: 0.9

How did O=C(CSc1ccc(Cl)cc1Cl)N1CCC(c2nc3ccccc3s2)CC1 do in these assays?
CYP2C9 inhib: 58.3*; EphB4 antag: -2.5; CYP2C9 activ: 0.4; CYP2C19 inhib: 54.9*; CYP2C19 act: 0.5

Results for C=CCN1C(=O)C2(c3ccccc31)C1CCCC=C1C(C#N)=C(N)C2(C#N)C#N (stereo not drawn) ?
CYP2C9 inhib: 14.4; EphB4 antag: 8.1; CYP2C9 activ: 0.9; CYP2C19 inhib: 3.8; CYP2C19 act: 1

Results for CCSc1nnc(NC(=O)C(CC)(C(F)(F)F)C(F)(F)F)s1 ?
CYP2C9 inhib: 98.0*; EphB4 antag: -3.6; CYP2C9 activ: 0; CYP2C19 inhib: 33.2; CYP2C19 act: 0.7

Results for CN(C(=O)CSc1nnc(Cc2cccc3ccccc23)n1N)C1CCS(=O)(=O)C1 (stereo not drawn) ?
CYP2C9 inhib: -98.0; EphB4 antag: 0.1; CYP2C9 activ: 2*; CYP2C19 inhib: -15.7; CYP2C19 act: 1.2

What do the screens show for `COc1ccc(Cl)cc1NC(=O)c1ocnc1C`?
CYP2C9 inhib: -164.3; EphB4 antag: 1.2; CYP2C9 activ: 2.6*; CYP2C19 inhib: 5.8; CYP2C19 act: 0.9

Results for Cc1cc(C(=O)CSc2ccc(Cl)cc2)cc(C)c1OC(=S)N(C)C ?
CYP2C9 inhib: 67.2*; EphB4 antag: -1.8; CYP2C9 activ: 0.3; CYP2C19 inhib: 43.6; CYP2C19 act: 0.6

How did Cc1ccc(CNC(=O)CCc2ccc(S(=O)(=O)NC3CCCCC3)cc2)cc1 do in these assays?
CYP2C9 inhib: 69.4*; EphB4 antag: -0.4; CYP2C9 activ: 0.3; CYP2C19 inhib: 51.5*; CYP2C19 act: 0.5

How did Cc1cc(C)n2nc(CC(=O)NC3CCCC(C)C3C)nc2n1 (stereo not drawn) do in these assays?
CYP2C9 inhib: -4.2; EphB4 antag: 0.8; CYP2C9 activ: 1; CYP2C19 inhib: -1.4; CYP2C19 act: 1

How did CCOc1ccccc1Oc1ccc(C(F)(F)F)cn1 do in these assays?
CYP2C9 inhib: -7.1; EphB4 antag: 7.1; CYP2C9 activ: 1.1; CYP2C19 inhib: 0.3; CYP2C19 act: 1

What do the screens show for `CCCOc1cccc(C(=O)NC(=S)Nc2cccc(C(F)(F)F)c2)c1`?
CYP2C9 inhib: -83.7; EphB4 antag: -2.2; CYP2C9 activ: 1.8; CYP2C19 inhib: 0.2; CYP2C19 act: 1

What do the screens show for `CCCNS(=O)(=O)c1ccc(CCC(=O)NCc2ccc3c(c2)OCO3)cc1`?
CYP2C9 inhib: 74.3*; EphB4 antag: -1.0; CYP2C9 activ: 0.3; CYP2C19 inhib: 80.5*; CYP2C19 act: 0.2

Results for CCN(C(=O)c1cn(CC)c(=O)c2cc(OC)c(OC)cc12)c1ccccc1C ?
CYP2C9 inhib: 11.9; EphB4 antag: 2.2; CYP2C9 activ: 0.9; CYP2C19 inhib: 10.1; CYP2C19 act: 0.9

Results for CC(=O)c1ccc(OCC(O)CN2C(C)(C)CC(O)CC2(C)C)cc1 (stereo not drawn) ?
CYP2C9 inhib: 37.7; EphB4 antag: -2.2; CYP2C9 activ: 0.6; CYP2C19 inhib: 12.5; CYP2C19 act: 0.9

Results for CC1CCc2sc(C(=O)NCc3ccc(F)cc3)cc2C1 (stereo not drawn) ?
CYP2C9 inhib: 17.5; EphB4 antag: 0.6; CYP2C9 activ: 0.8; CYP2C19 inhib: 16.6; CYP2C19 act: 0.8

How did O=C(CCSc1nnc(-c2ccco2)o1)Nc1ccc(Cl)cc1 do in these assays?
CYP2C9 inhib: -4.5; CYP2C9 activ: 1; CYP2C19 inhib: -3.1; CYP2C19 act: 1

Results for CCOC(=O)COc1ccc2c(c1)C(=O)CC(C)(C)O2 ?
CYP2C9 inhib: 13.4; EphB4 antag: -8.9; CYP2C9 activ: 0.9; CYP2C19 inhib: 13.4; CYP2C19 act: 0.9

Results for CCOc1cccc(C(=O)Nc2ccccc2N2CCN(C(=O)C(C)C)CC2)c1 ?
CYP2C9 inhib: 94.1*; EphB4 antag: -3.9; CYP2C9 activ: 0.1; CYP2C19 inhib: 76.9*; CYP2C19 act: 0.2

Results for CCCOc1ccccc1C1C(C(=O)OC)=CN(C(C)C)C=C1C(=O)OC ?
CYP2C9 inhib: 87.2*; EphB4 antag: -4.1; CYP2C9 activ: 0.1; CYP2C19 inhib: 88.8*; CYP2C19 act: 0.1

Results for CCOCCOC(=O)CCSc1n[nH]c(=O)[nH]c1=O ?
CYP2C9 inhib: 4.4; EphB4 antag: 4.4; CYP2C9 activ: 1; CYP2C19 inhib: 0.6; CYP2C19 act: 1

What do the screens show for `C=CCc1cc(C)cc(C)c1OCCn1cncn1`?
EphB4 antag: 16.5*

Results for Cc1noc(C)c1S(=O)(=O)N(CC(=O)N1CCn2c1nc1ccccc12)c1ccc(C(C)C)cc1 ?
CYP2C9 inhib: 87.4*; EphB4 antag: -2.4; CYP2C9 activ: 0.1; CYP2C19 inhib: 57.7*; CYP2C19 act: 0.4
